Bioassay records: PubChem, National Center for Advancing Translational Sciences (NCATS)
The list is not random: actives were taken first. Their share in the collection is about 11%.
CBFb-RUNX1 inh = inhibitors of human CBF-beta and RUNX1 interaction | AlphaScreen CBFb-His/RUNX1-biotin binding, biochemical | Potency, µM (doses to about 59.8 µM), hits mostly inhibitors | Q01196+Q13951 | 230,000 tested, under 10 active
Target sequence (Q01196 whole entry, looked up): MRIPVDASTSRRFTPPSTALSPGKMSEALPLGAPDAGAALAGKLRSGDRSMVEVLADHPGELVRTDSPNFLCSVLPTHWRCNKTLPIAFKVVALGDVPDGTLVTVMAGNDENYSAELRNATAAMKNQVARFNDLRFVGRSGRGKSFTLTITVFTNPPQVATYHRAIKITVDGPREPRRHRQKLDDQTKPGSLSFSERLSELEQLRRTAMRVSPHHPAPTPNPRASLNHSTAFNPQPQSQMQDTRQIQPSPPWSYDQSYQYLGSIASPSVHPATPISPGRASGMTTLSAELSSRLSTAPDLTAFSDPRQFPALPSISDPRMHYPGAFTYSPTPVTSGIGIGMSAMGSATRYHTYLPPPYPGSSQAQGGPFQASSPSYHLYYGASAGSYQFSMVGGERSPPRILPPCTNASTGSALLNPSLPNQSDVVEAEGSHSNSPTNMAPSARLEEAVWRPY
Target sequence (Q13951 whole entry, looked up): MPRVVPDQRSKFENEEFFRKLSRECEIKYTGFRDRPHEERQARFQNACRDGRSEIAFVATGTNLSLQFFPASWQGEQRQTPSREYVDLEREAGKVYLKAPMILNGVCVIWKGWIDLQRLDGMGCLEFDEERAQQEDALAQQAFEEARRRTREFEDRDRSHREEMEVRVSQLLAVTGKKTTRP
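Proteins preincubated together for 20 min at RT before compound addition; 15 min later, nickel and streptavidin beads were added and left 90 min prior to AlphaScreen measurement.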
HPGD block = inhibitors of human 15-hydroxyprostaglandin dehydrogenase (HPGD). P15428. purified HPGD, NADH fluorescence kinetic, PGE2 substrate. Potency, µM, usual class: inhibitors. hit rate 4.3% among 150,000; active means well fitted inhibition curve with a large enough effect, not every such curve was filed as active; inconclusive means small, poorly fitted or top-dose-only effect, or another doubt; inactive means no such curve, though single readings can be large or run the other way
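20 nM HPGD preincubated 15 min at room temperature with compound in 50 mM Tris-HCl pH 8, 0.01% Tween 20. Started with 1 mM NAD+ and 30 uM prostaglandin E2; NADH fluorescence (360/450 nm) read 5 times over 30-s intervals, last minus first.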
PNC inhibitor = inhibitors of perinucleolar compartment assembly; PC3M PTB-GFP, PNC prevalence imaging, 16 h; hits give low values; activity change (PNC), negative = inhibition, % at 10 µM; hit rate 3.1% among 140,000;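 active means readout at or below -70, meaning at least 70% loss of cells showing the perinucleolar compartment, a nuclear body marking cancer cells; inconclusive means readout between -30 and a set limit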
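Read-out is percentage of cells bearing a perinucleolar compartment, from automated 20x imaging of fixed, Hoechst-stained PC3M PTB-GFP cells. Cells were seeded 4 h, then exposed 16 h to compound (23 nl of library stock) in duplicate plates.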
HTT aggregate = reduces HttQ103-GFP aggregates in PC12 cells; PC12 HttQ103-GFP aggregates, Acumen cytometry, 40 h; Potency, µM (titrated, usually from 46.1 µM), actives largely listed as inhibitors; hit rate 1.1% among 220,000; AID 1688; further: nearly all actives have a fitted effect of over 60% in size
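Ecdysone-promoter PC12 model expressing HTT exon 1 Q103 fused to GFP, induced by tebufenozide at 100 nM final. Compounds titrated; aggregates sized 1–25 µm scored on a 488 nm laser cytometer.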
HTT ATP protect = cytoprotection in Huntington HTT-Q103 PC12 cell model | Potency, µM (top dose mostly 56.4 µM), actives largely listed as activators | hit rate 0.14% among 230,000 | PC12 HTT-Q103 induced, cytoprotection, ATP luminescence, 40 h; further: nearly all actives have a fitted effect of over 45% in size
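PC12 cells stably carrying ecdysone-inducible Htt exon 1 (Q103)–GFP were induced with 100 nM tebufenozide (final) alongside library compounds in a dose series. Cytoprotection was scored as retained ATP by ATPlite luminescence.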
ALDH1A1 inh = inhibitors of human aldehyde dehydrogenase 1A1. Purified ALDH1A1, NADH fluorescence, propionaldehyde substrate. hit rate 7.3% among 220,000. AID 1030. P00352. Potency, µM (titrated, usually from 75.3 µM), actives largely listed as inhibitors; active means well fitted inhibition curve with a large enough effect, not every such curve was filed as active; inconclusive means small, poorly fitted or top-dose-only effect, or another doubt; inactive means no such curve, though single readings can be large or run the other way
Each line names hits and unclear results; the compound was inactive in the other large screens. Unless noted, the call rests on the fitted dose curve; in most records, active means well fitted curve in the direction sought with a large enough effect; inconclusive means small, poorly fitted or top-dose-only effect, or another doubt; inactive means no such curve, though single readings can be large; an effect the other way counts as inactive or inconclusive.

CCc1ccc(/C=C/C(=O)c2cc(Br)ccc(=O)c2O)cc1	HPGD block 16µM, ALDH1A1 inh inconclusive
CCOC(=O)N/N=C/c1ccc(OCCSc2ccc(Cl)cc2)c(OC)c1	none
Nc1cc(N2CCCC2)ccc1[N+](=O)[O-]	none (no result: HPGD block, PNC inhibitor)
O=C(CCN1C(=O)c2ccccc2C1=O)NC(=S)Nc1ccccc1Cl	ALDH1A1 inh 22µM (no result: HTT ATP protect)
COc1ccccc1NS(=O)(=O)c1ccc(Cl)c(NC(=O)c2sc3cc(Cl)ccc3c2Cl)c1	none (no result: HPGD block, PNC inhibitor)
COc1cc(C=O)ccc1OCCSc1ccc(Cl)cc1	HPGD block 11µM, ALDH1A1 inh inconclusive
O=C(NCCCCN1CCN(c2cccc(Cl)c2Cl)CC1)c1ccc2c(c1)Cc1ccccc1-2	none (no result: HPGD block, PNC inhibitor, HTT aggregate, HTT ATP protect, ALDH1A1 inh)
COc1cccc(Nc2ncc3nc(-c4ccc(F)cc4)c(=O)n(C[C@H]4CCCO4)c3n2)c1	none (no result: CBFb-RUNX1 inh, PNC inhibitor, HTT aggregate)
CC(N)(C(=O)O)c1ccc(P(=O)(O)O)cc1 (configuration not stated)	HTT ATP protect inconclusive (no result: HPGD block, PNC inhibitor, HTT aggregate)
C=CCn1c(SC2CCOC2=O)nc2scc(C3CC3)c2c1=O (configuration not stated)	PNC inhibitor inconclusive, ALDH1A1 inh inconclusive
COCCn1c(=O)c(-c2cccs2)nc2cnc(Oc3ccc(OC)cc3)nc21	HPGD block inconclusive, ALDH1A1 inh inconclusive (no result: CBFb-RUNX1 inh, PNC inhibitor, HTT aggregate)
CC(=O)N1CCN(c2ccc(NC(=O)c3ccccc3Br)cc2Cl)CC1	HPGD block 15.8µM, PNC inhibitor inconclusive, ALDH1A1 inh inconclusive
N[C@@H](CCCCO)C(=O)O	none (no result: CBFb-RUNX1 inh, PNC inhibitor, HTT aggregate)
O=C(c1cccc(F)c1)N1CCC2(CCCN(c3ccc(-c4ccccc4)cc3)C2)CC1	none (no result: CBFb-RUNX1 inh, PNC inhibitor, HTT aggregate)
COc1ccc(N=C2SC(CC(=O)Nc3ccccc3)C(=O)N2Cc2ccco2)cc1 (configuration not stated)	HTT aggregate inconclusive, ALDH1A1 inh inconclusive (no result: HPGD block)
CC[C@H](C)[C@H](NC(=O)[C@H](Cc1ccc(O)cc1)NC(=O)[C@H](CCCNC(=N)N)NC(=O)[C@H](CCCNC(=N)N)NC(=O)[C@H](CC(C)C)NC(=O)[C@H](CCC(N)=O)NC(=O)[C@@H](NC(=O)[C@H](CCC(=O)O)NC(=O)[C@H](Cc1ccc(O)cc1)NC(=O)[C@H](CCC(N)=O)NC(=O)[C@H](C)NC(=O)[C@H](CCCNC(=N)N)NC(=O)[C@H](CCC(N)=O)NC(=O)[C@H](CCC(=O)O)NC(=O)[C@H](Cc1cnc[nH]1)NC(=O)[C@@H](NC(=O)[C@H](C)NC(=O)[C@H](Cc1ccc(O)cc1)NC(=O)[C@H](CC(=O)O)NC(=O)CNC(=O)[C@@H]1CCCN1C(=O)[C@H](Cc1ccc(O)cc1)NC(=O)[C@H](CCSC)NC(=O)[C@@H]1CCCN1C(=O)[C@H](CCC(=O)O)NC(=O)[C@H](CC(C)C)NC(=O)[C@@H]1CCCN1C(=O)[C@H](C)N)[C@@H](C)O)[C@@H](C)O)C(=O)N[C@@H](CC(N)=O)C(=O)N[C@H](C(=O)N[C@@H](CC(C)C)C(=O)N[C@H](C(=O)N[C@@H](CCCNC(=N)N)C(=O)N1CCC[C@H]1C(=O)N[C@@H](CCCNC(=N)N)C(=O)N[C@@H](Cc1ccc(O)cc1)C(N)=O)[C@@H](C)O)[C@@H](C)O	none (no result: HPGD block, PNC inhibitor, HTT aggregate, HTT ATP protect, ALDH1A1 inh)
[O-]/C(=C(\C(=S)Nc1ccc(Cl)cc1)[n+]1ccccc1)c1ccc(OC(F)F)cc1	ALDH1A1 inh inconclusive (no result: HPGD block, PNC inhibitor)
CC[C@H](C)[C@H](NC(=O)CNC(=O)[C@@H](NC(=O)[C@@H](NC(=O)[C@H](Cc1ccc(O)cc1)NC(=O)[C@H](CC(C)C)NC(=O)[C@H](C)NC(=O)[C@H](CCC(N)=O)NC(=O)CNC(=O)[C@@H]1CCCN1C(=O)CNC(=O)[C@H](Cc1ccccc1)NC(=O)[C@H](Cc1cnc[nH]1)NC(=O)[C@@H](NC(=O)CNC(=O)[C@H](CCCNC(=N)N)NC(=O)[C@H](CCCNC(=N)N)NC(=O)[C@@H](NC(=O)[C@H](CC(N)=O)NC(=O)[C@@H](N)CS)[C@@H](C)O)[C@@H](C)CC)[C@@H](C)O)[C@@H](C)O)C(=O)O	none (no result: HPGD block, PNC inhibitor, HTT aggregate, HTT ATP protect, ALDH1A1 inh)
CC(C)CC(=O)NC(=S)Nc1ccc(NC(=O)c2ccco2)cc1	HPGD block 14µM (no result: HTT ATP protect)
OCCC1CN(Cc2ccc3nonc3c2)CCN1Cc1ccsc1 (configuration not stated)	ALDH1A1 inh 18.9µM (no result: HPGD block, PNC inhibitor)
CCOC(=O)c1c(C)c(C(=O)Nc2cc(F)ccc2F)c(C)n1C	none
COc1ccc(CC(N)C(=O)NC2C(CO)OC(n3cnc4c(N(C)C)ncnc43)C2O)cc1 (configuration not stated)	HTT aggregate 13µM (no result: PNC inhibitor)
COc1ccccc1/C=C/CN1CCCC(CCC(=O)NCc2ccccc2F)C1 (configuration not stated)	ALDH1A1 inh inconclusive (no result: HPGD block, PNC inhibitor)
CC(C)([CH2][Sn]([CH2]C(C)(C)c1ccccc1)([CH2]C(C)(C)c1ccccc1)[O][Sn]([CH2]C(C)(C)c1ccccc1)([CH2]C(C)(C)c1ccccc1)[CH2]C(C)(C)c1ccccc1)c1ccccc1	none (no result: HPGD block, PNC inhibitor, HTT aggregate, HTT ATP protect, ALDH1A1 inh)
COc1cc(/C=C2/NC(=O)N(Cc3ccccc3F)C2=O)cc(OC)c1OC	ALDH1A1 inh 2.5µM (no result: HPGD block, PNC inhibitor)
COCCCC1CCN(Cc2cn[nH]c2-c2cc(OC)c(OC)c(OC)c2)CC1	none (no result: HPGD block, PNC inhibitor)
O=C(c1c(F)cccc1F)N1CCN(c2ccccc2F)CC1	PNC inhibitor -82
CSc1nc(N)nc(SCC(=O)Nc2cccc(F)c2)c1C#N	HPGD block 20µM
Cc1cccc(C(=O)NC(=S)Nc2ccccc2C(F)(F)F)c1	ALDH1A1 inh 18µM
COc1ccccc1NS(=O)(=O)c1cc(Cl)ccc1OC	PNC inhibitor -114
CCOc1ccc(C(C)=O)cc1CSc1nc(C)cc(C)n1	ALDH1A1 inh 4µM (no result: HPGD block, PNC inhibitor)
COc1ncc2nc(CCc3ccccc3)c(=O)n(CCC#N)c2n1	ALDH1A1 inh inconclusive (no result: CBFb-RUNX1 inh, PNC inhibitor, HTT aggregate)
O=C(COC(=O)CNS(=O)(=O)c1ccc2ccccc2c1)Nc1ccccc1Sc1ccccc1	ALDH1A1 inh 17.8µM
Cc1ccc(NC(=O)C2=C(c3ccccc3)S(=O)(=O)CCS2(=O)=O)cc1	HTT aggregate 5µM (no result: HPGD block, PNC inhibitor)
Cc1ccc(-c2[nH]nc3c2C(c2cccnc2)C(C#N)=C(N)O3)cc1 (configuration not stated)	none (no result: HPGD block, PNC inhibitor, HTT aggregate, ALDH1A1 inh)
Oc1ccccc1C(=S)N1CCCCCC1	HPGD block 8.91µM, PNC inhibitor inconclusive, ALDH1A1 inh 25.1µM
CNS(=O)(=O)c1cccc(C(=O)OCC(=O)Nc2ccc(Cl)cn2)c1	none (no result: HPGD block, PNC inhibitor, ALDH1A1 inh)
C#CCNc1nc(CC)nc2c1nnn2Cc1ccccc1F	ALDH1A1 inh 7.9µM (no result: HPGD block)
Cc1ccc(/C=C/C(=O)N2CC(=O)Nc3ccccc32)o1	ALDH1A1 inh 20µM (no result: HPGD block, PNC inhibitor)
CCN1/C(=C/c2ccc3cc(C)ccc3[n+]2CC)Sc2cc(C)c(C)cc21	none (no result: HPGD block, PNC inhibitor, HTT aggregate)
Cc1ccc(-c2nc(NC(=O)c3nn(C)cc3[N+](=O)[O-])sc2C)cc1C	PNC inhibitor inconclusive, HTT aggregate 7.9µM
O=C(O)c1ccc(F)c(S(=O)(=O)Nc2cccc(F)c2)c1	none (no result: CBFb-RUNX1 inh, PNC inhibitor, HTT aggregate, HTT ATP protect)
Cn1c(=O)c2c(nc(CN3CCCCC3)n2CCc2ccccc2)n(C)c1=O	ALDH1A1 inh inconclusive
Cc1ccc(C)c(S(=O)(=O)N2CCN(CC(=O)N3CCc4ccccc4C3)CC2)c1	ALDH1A1 inh 17.8µM
c1cn(-c2cc(-c3ccc4c(c3)OCO4)ncn2)cn1	ALDH1A1 inh inconclusive (no result: CBFb-RUNX1 inh, HPGD block, PNC inhibitor, HTT aggregate)
O=C(c1ccccc1)N1CCC(c2nc3c(nnn3Cc3ccco3)c(=O)[nH]2)CC1	HPGD block 14.1µM
CC(C)CCOc1ccc(C(=O)CCNC(C)C(=O)O)cc1 (configuration not stated)	ALDH1A1 inh 0.126µM
CC(C)C[C@H](NC(=O)[C@@H]1CCCN1C(=O)[C@H](Cc1ccccc1)NC(=O)[C@H](C)NC(=O)[C@H](CCC(=O)O)NC(=O)[C@H](C)NC(=O)[C@H](CO)NC(=O)[C@H](CCC(=O)O)NC(=O)[C@H](CC(=O)O)NC(=O)[C@H](CCC(=O)O)NC(=O)[C@H](C)NC(=O)CNC(=O)[C@H](CC(N)=O)NC(=O)[C@@H]1CCCN1C(=O)[C@H](Cc1ccc(O)cc1)NC(=O)[C@@H](NC(=O)[C@H](CCCCN)NC(=O)[C@@H](NC(=O)[C@@H]1CCCN1C(=O)[C@@H](N)CCCNC(=N)N)C(C)C)C(C)C)C(=O)N[C@@H](CCC(=O)O)C(=O)N[C@@H](Cc1ccccc1)C(=O)O	none (no result: HPGD block, PNC inhibitor, HTT aggregate, HTT ATP protect, ALDH1A1 inh)
CO/N=C/c1ccc(N2CCN(C(=O)c3ccc(Cl)cc3Cl)CC2)c([N+](=O)[O-])c1	CBFb-RUNX1 inh inconclusive, HPGD block inconclusive, HTT aggregate 18µM
CCOC(=O)CC(=O)CSc1ncnc2c1cnn2-c1ccccc1	ALDH1A1 inh 22.4µM
N/C(=N\OC(=O)Oc1ccccc1)c1ccc([N+](=O)[O-])cc1	PNC inhibitor -121.5
Cn1cc(CN2CCc3ccccc3C2)c2ccccc21	ALDH1A1 inh 14µM
